MITF primary – inhibitors of human MITF; O75030; AlphaScreen MITF homodimerization, bead proximity signal; inhibition, % at 2.6 µM; hit rate 0.91% among 650,000; AID 1259374; in the data active = inhibition above about 50%
FBW7 activator – human FBW7 E3 ligase activation, primary screen; Q969H0; AlphaScreen FBW7–phospho-cyclin E peptide binding, activator screen; normalized activity (activation), % at 26.1 µM; hit rate 0.13% among 650,000; in the data active = normalized activity above about 1.9%;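 also: purified mutant Fbw7 with reduced substrate affinity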
TEAD-YAP block – TEAD-YAP interaction inhibition | AID 1259422 | hit rate 1.4% among 640,000 | inhibition, % at 9.12 µM | HEK-TIYL cells, TEAD-Gal4/YAP UAS-luciferase luminescence; in the data active = inhibition above about 32%
GPR151 ag – human GPR151 activation | PathHunter beta-arrestin GPR151 cells, luminescence | activation, % at 11.2 µM | hit rate 1% among 650,000; in the data active = activation above about 4.9%
GPR151 confirm – confirmation of human GPR151 activators | 6,700 tested, under 10 active | GPR151 PathHunter beta-arrestin cells, luminescence, 90 min; % of EA-reagent control over plate median | AID 1508609 | shares compounds with GPR151 ag | activation, % at 11.2 µM;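 active = mean percent activation across replicates above the confirmation screen cutoff of 4.91%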
GPR119 counter – activates human GPR119 in a GPR151 counter-screen; shares compounds with GPR151 ag; GPR119 PathHunter beta-arrestin cells, luminescence, 90 min; 0 = compound-well median, 100 = enzyme-acceptor control; activation, % at 11.2 µM; hit rate 0.3% among 6,700; AID 1508611;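 active = mean percent activation in the counterscreen above 29.09%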;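 also: counterscreen on off-target GPR119 to flag nonselective hits from the GPR151 activator screen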
Target sequence (Q8TDV5 whole entry, looked up): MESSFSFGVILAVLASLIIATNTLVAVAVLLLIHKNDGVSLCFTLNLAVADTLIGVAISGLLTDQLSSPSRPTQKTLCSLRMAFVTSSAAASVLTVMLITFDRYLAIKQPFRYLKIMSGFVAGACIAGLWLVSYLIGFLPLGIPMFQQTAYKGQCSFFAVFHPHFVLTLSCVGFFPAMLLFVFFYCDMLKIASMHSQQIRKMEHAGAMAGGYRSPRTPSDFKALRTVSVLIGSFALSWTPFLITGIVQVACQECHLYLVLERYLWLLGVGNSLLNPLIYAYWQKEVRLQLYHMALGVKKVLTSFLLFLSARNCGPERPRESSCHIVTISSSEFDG
Numbers stand for hits; . = inactive; / = no result shown. The list is not random: actives were taken first. Their share in the collection is about 3.5%.

SMILES | MITF primary | FBW7 activator | TEAD-YAP block | GPR151 ag | GPR151 confirm | GPR119 counter
CSc1ccc(NC(=O)Nc2c(C)n(-c3ccccc3)c(=O)n2C)cc1 | . | . | . | 6.5 | . | .
Cc1cc(C(=O)Nc2c(C)nn(Cc3ccc(Cl)c(Cl)c3)c2C)no1 | . | . | . | . | / | /
Cc1cc2ncn(CCC(=O)NC(C)(C)C)c2cc1C | . | . | . | 5.3 | . | .
CCOC(=O)/C(C#N)=C/Nc1ccccc1NS(=O)(=O)c1cccc(C(C)=O)c1 | . | . | . | . | / | /
COc1ccccc1CNC(=O)c1cn(NC(=O)c2cnccn2)c(=O)c2ccccc12 | . | . | . | . | / | /
CCOc1ccc(C(=O)Nc2ccc3nn(-c4ccc(C)c(Cl)c4)nc3c2)cc1 | . | . | . | . | / | /
Cc1ccc(NC(=O)c2ccccc2NC(=O)c2ccc(S(=O)(=O)N3CCc4ccccc43)cc2)c(C(=O)c2ccccc2)c1 | . | . | . | 8.7 | . | .
CCSc1nc2c(c(=O)n(C)c(=O)n2C)n1Cc1c(F)cccc1Cl | . | . | . | 5.2 | . | .
N#Cc1ccc(C(=O)C(=O)c2ccccc2)cc1C#N | . | . | . | . | / | /
CCCCc1ccc(N2CC(c3nc4ccccc4n3CC(=O)N3CCOCC3)CC2=O)cc1 (stereo not given) | . | . | . | . | / | /
O=C(Nc1cccc(F)c1)Nc1ccnn1C1CCN(C(=O)[C@@H]2C[C@H]2c2ccccc2)CC1 | . | . | . | . | / | /
CCCCC[C@H](O)/C=C/[C@H]1C(=O)C[C@H](O)[C@@H]1CCCCCCC(=O)O | . | / | / | 9.7 | . | .
CC(=O)NC(c1ccco1)c1cc(Cl)c2cccnc2c1O (stereo not given) | 75.9 | . | . | 15.1 | . | .
c1ccc(Nc2nc(-c3ccc(N4CCOCC4)nc3)nc3c2ncn3-c2ccccc2)cc1 | . | . | . | . | / | /
COc1cccc(NC(=O)N2CCC(C(=O)NCc3ccccc3Cl)CC2)c1 | . | . | . | . | / | /
CC1(C)Cc2ccccc2C2=C(C(=O)N3CCCCCC3)C(=O)C(=O)N21 | . | . | . | . | / | /
CCOc1ccc(/C(O)=C2/C(=O)C(=O)N(CCN(CC)CC)C2c2ccc(OC)c(OC)c2)cc1C (stereo not given) | . | . | . | 6.6 | . | .
CCc1ccc(-c2cc3c(=O)n(CC(=O)NCCc4ccccc4)nc(C)n3n2)cc1 | . | . | . | . | / | /
O=C(O)C1CCN(S(=O)(=O)c2ccc(Cl)c(C(F)(F)F)c2)CC1 | . | . | . | . | / | /
Cc1cc(C)n2c(SCC(=O)NC(=O)NC(C)(C)C)nnc2n1 | . | . | . | 5.5 | . | .
CN(C)c1ccc(/C=N/NC(=O)c2ccc(Br)o2)cc1 | . | . | . | . | / | /
CCN1C(=O)C2C(c3cccs3)NC(Cc3ccc(O)cc3)(C(=O)OC)C2C1=O (stereo not given) | . | . | . | . | / | /
COc1cc(C2NC(=O)NC(C)=C2C(=O)OC(C)C)cc(Br)c1O (stereo not given) | . | . | . | . | / | /
CN1CCN(C(=O)c2ccc(-c3nc(NCCN4CCOCC4)c4ncn(-c5ccsc5)c4n3)cc2)CC1 | . | . | . | . | / | /
c1ccc(-c2cc(N3CCCCC3)nc(-c3ccncc3)n2)nc1 | . | . | . | 9.4 | . | .
SMILES | MITF primary | FBW7 activator | TEAD-YAP block | GPR151 ag | GPR151 confirm | GPR119 counter
COc1ccc(NC(=O)Cc2ccccc2)c(OC)c1 | . | . | . | . | / | /
COc1cccc(NC(=O)C(CCSC)NC(=O)C2CCC(C)CC2)c1 (stereo not given) | . | . | . | 10 | . | .
CC(C)C(c1nnnn1Cc1ccc(F)cc1)N1CCN(C2CCCC2)CC1 (stereo not given) | . | . | . | . | / | /
COc1ccc(-c2csc(/C(C#N)=C/Nc3ccc(C(N)=O)cc3)n2)cc1OC | . | . | . | . | / | /
CC1CCN(C(=O)CN2CCC(c3nc4ccccc4[nH]3)CC2)CC1 | . | . | . | . | / | /
O=C(c1ccc(CN2C(=O)CCn3nccc32)cc1)N1CCOCC1 | . | . | . | 7.2 | . | .
COc1cccc(-n2c(CCN3C(=O)c4ccccc4C3=O)nc3ccccc3c2=O)c1 | . | . | . | 5.4 | . | .
COc1ccc2nc(C)[nH]c2c1 | . | . | . | 5.2 | . | .
Cn1c(=O)c2c(nc3n(CCN4CCOCC4)c(-c4ccccc4)cn23)n(C)c1=O | . | . | . | . | / | /
Cc1ccc(CN2CCC(Oc3cccc(C(=O)NCc4ccccn4)c3)CC2)o1 | . | . | . | . | / | /
CC(C)=CCN1CCN(Cc2sccc2C)CC1CCO (stereo not given) | . | . | . | 12 | . | .

Screens from PubChem.
